Tb PFK block: T. brucei PFK enzyme inhibition; O15648; T. brucei PFK, ADP-Glo luminescence; Potency, µM (series often up to 57.5 µM), without a hit: at the highest dose activity, negative = inhibition, most hits filed as inhibitors; actives 0.17% (n = 330,000); AID 485367;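 also: potency is read from the fitted curve at half-maximal effect; 0% = uninhibited 1x PFK enzyme wells and -100% = no-enzyme wells; nearly all actives have a fitted effect of over 60% in size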
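Activity is normalized to no-enzyme wells (full inhibition) and 1.25 nM enzyme wells (no inhibition). Reaction: 0.5 mM F6P, 0.1 mM ATP, 45 min RT, ADP-Glo luminescence; concentration-response curves fitted and classed by quality.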
MBNL1-CUG inh: MBNL1-poly(CUG) RNA binding inhibition; Q9NR56; TR-FRET MBNL1-His/biotin-(CUG)12 binding, 665/545 ratio; Potency, µM (series often up to 57.5 µM), inactives show at the highest dose activity change, negative = inhibition, most hits filed as inhibitors; actives 0.036% (n = 280,000); active = well fitted inhibition curve with a large enough effect in the signal ratio, with a control signal flat, not every such curve was filed as active; inconclusive = small, poorly fitted or top-dose-only effect, or effect the other way, or a change in a side signal; inactive = no such curve, though single readings can be large or run the other way; the % refers to the signal ratio; also: potency is read from the fitted curve at half-maximal effect; % is scaled to controls: 0 for no effect and ±100 for the full control effect
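His-tagged MBNL1 binding to biotinylated (CUG)12 RNA was measured by TR-FRET using terbium anti-His antibody (0.055 ng/ul final) and streptavidin-XL665 (5 nM final). Compounds were titrated 92 nM to 58 uM; 60 min at room temperature.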
B2AR arrestin: recruits beta-arrestin to the human beta2-adrenergic receptor | beta-arrestin recruitment to beta2AR, cell-based reporter | AID 492947 | actives 0.02% (n = 330,000) | Potency, µM (top dose mostly 46.1 µM), inactives show at the highest dose activation, most hits filed as activators;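 also: potency is read from the fitted curve at half-maximal effect; 0% = DMSO controls and full agonism = EC100 isoproterenol or metaproterenol; nearly all actives have a fitted effect of over 65% in size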
Target sequence (P07550 whole entry, looked up): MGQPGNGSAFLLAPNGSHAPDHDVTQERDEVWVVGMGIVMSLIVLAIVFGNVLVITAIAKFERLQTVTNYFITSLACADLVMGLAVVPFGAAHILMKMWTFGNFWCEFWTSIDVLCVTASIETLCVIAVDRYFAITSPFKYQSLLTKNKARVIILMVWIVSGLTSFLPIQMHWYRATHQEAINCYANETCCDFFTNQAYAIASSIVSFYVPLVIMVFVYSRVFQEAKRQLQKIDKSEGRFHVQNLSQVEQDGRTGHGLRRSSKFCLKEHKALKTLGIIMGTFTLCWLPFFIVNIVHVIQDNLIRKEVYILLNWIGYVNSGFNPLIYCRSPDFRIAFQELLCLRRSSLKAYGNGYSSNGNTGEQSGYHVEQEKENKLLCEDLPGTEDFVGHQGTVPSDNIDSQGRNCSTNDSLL
BCR signal inh: inhibitors of chronic active B-cell receptor signaling; ABC-DLBCL IkBa-CBG/CBR reporter, luminescence ratio, 4 h; Potency, µM (titrated, usually from 46.1 µM), for inactives: top-dose activity change, negative = inhibition, hits mostly inhibitors; actives 0.05% (n = 340,000); AID 493014; active = well fitted inhibition curve with a large enough effect in the signal ratio, with a control signal flat, not every such curve was filed as active; inconclusive = small, poorly fitted or top-dose-only effect, or effect the other way, or a change in a side signal; the % refers to the signal ratio;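 also: potency is read from the fitted curve at half-maximal effect; plate controls were basal doxycycline-induced cells for no effect and cells given 10 µM MG132 for full effect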
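Concentration-response series (up to 46 uM) were applied to TMD8 dual-reporter cells for 4 h at 37C with doxycycline. Green/red ratio, after filter-overlap correction, defined %Activity; red signal alone was normalised to basal cells and zero luminescence.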
MBNL1-CUG FRET: blocks human MBNL1 binding to CUG repeat RNA, TR-FRET validation. shares compounds with MBNL1-CUG inh. TR-FRET MBNL1-His / biotin-(CUG)12 binding, 60 min. Potency, µM (highest dose often 57.6 µM), inactives show top-dose activity change, negative = inhibition, hits mostly inhibitors. actives 50% (n = 140). AID 493199
MBNL1 AlphaScrn: MBNL1-CUG RNA binding inhibition, AlphaScreen validation; Potency, µM (top dose mostly 57.7 µM), without a hit: top-dose activity, negative = inhibition, hits mostly inhibitors; AlphaScreen MBNL1-His / biotin-(CUG)12 binding; actives 30% (n = 140); AID 493205; shares compounds with MBNL1-CUG inh
MBNL1 HTRF CS: hit in HTRF counterscreen for MBNL1-poly(CUG) binding inhibitors; shares compounds with MBNL1-CUG inh; His-Menin/biotin-MLL peptide TR-FRET counterscreen; Potency, µM (top dose mostly 57.6 µM), without a hit: at the highest dose activity, negative = inhibition, actives largely listed as inhibitors; actives 20% (n = 120); AID 651843
* = called active by the depositor; u = inconclusive; x = no result shown. Rows were chosen to be rich in hits. Some 0.27% of all compounds tested hit in one or more screens of this group. Unless noted, calls follow the shape of the dose curve; as a rule, active = well fitted curve in the direction sought with a large enough effect; inconclusive = small, poorly fitted or top-dose-only effect, or another doubt; inactive = no such curve, though single readings can be large; an effect the other way counts as inactive or inconclusive.

SMILES	Tb PFK block	MBNL1-CUG inh	B2AR arrestin	BCR signal inh	MBNL1-CUG FRET	MBNL1 AlphaScrn	MBNL1 HTRF CS
CCOC(=O)CCCCC(=O)c1[nH]c(=O)[nH]c1C[n+]1ccc(C)cc1	-1%	u	0%	7%	x	x	x
CCOC(=O)c1c(C)[nH]c(C(=O)CN2CCOCC2)c1C	x	-6%	x	x	x	x	x
COCCNC(=O)CCc1nnc(Cc2ccc(-c3ccccc3)cc2)o1	1%	-1%	0%	-2%	x	x	x
Cc1cc(N)c2cc(NC(=O)Nc3ccc4nc(C)cc(N)c4c3)ccc2n1	x	x	x	x	x	x	21µM*
CCOC(=O)c1c(C)[nH]c(C)c1S(=O)(=O)N1CCCC(C(=O)N2CCN(c3ccccc3F)CC2)C1 (stereo not given)	x	x	x	-11%	x	x	x
CCc1ccccc1-n1c(C)nc2cc(C(=O)NCCc3ccc(Cl)cc3)ccc21	x	x	x	3%	x	x	x
Cc1ccc(-n2cnc3cc(C(=O)NC4CCCCCC4)ccc32)cc1Cl	x	x	x	-1%	x	x	x
COc1ccc(-c2nc3scc(CCNS(=O)(=O)c4ccccc4F)n3n2)cc1	x	x	x	4%	x	x	x
CS(=O)(=O)Nc1ccc(C(=O)Nc2ccccc2-c2ccccc2)cc1	-1%	1%	0%	-2%	x	x	x
CCOC(=O)CCCCC(=O)c1[nH]c(=O)[nH]c1CSc1nc(C)cc(=O)[nH]1	-2%	1.8µM*	0%	u	0.52µM*	0.073µM*	3.7µM*
CCn1cc(CN2CCCC(C(=O)c3cccc(OC)c3)C2)c(C)n1 (stereo not given)	-2%	50µM*	0%	0%	u	-11%	-9%
C#CCOc1ccccc1/C=N/NC(=O)c1ccccc1OCc1ccccc1	1%	-1%	0%	u	x	x	x
CC[C@]12c3[nH]c4ccc(Cl)cc4c3CCN1C(=O)[C@@H](CC(=O)NC/C=C(\C)CCC=C(C)C)C[C@@H]2C(=O)N1CCN(C(=O)c2ccco2)CC1	3%	x	-1%	u	x	x	x
CCOC(=O)C1(CCOc2ccccc2)CCN(Cc2ccncc2)CC1	-3%	-7%	0%	-12%	x	x	x
O=C(/C=C/c1cccs1)Nc1scc(-c2ccccc2)c1C(=O)O	u	x	0%	u	21µM*	13µM*	10%
CCOc1ncccc1C(=O)OCC(=O)NCc1cccs1	1%	x	0%	3%	x	x	x
Cc1cc(C)c(NC(=O)Nc2ccccc2)c(C)n1	8%	x	0%	-1%	x	x	x
CCOC(=O)CCCCC(=O)c1[nH]c(=O)[nH]c1CSc1nc(C)cc(C)n1	-1%	32µM*	0%	u	26µM*	4.1µM*	-22%
N#Cc1c(N2CCCC2)nc(N)c2c(N)nc(N3CCCC3)cc12	0%	x	0%	18%	5.2µM*	0.65µM*	22%
CCOC(=O)C1(CCOc2ccccc2)CCN(Cc2ccc(-n3cccn3)cc2)CC1	-1%	11µM*	0%	u	6.5µM*	u	-46%
CC(=O)c1cccc(NC(=O)Nc2cccnc2)c1	-2%	25µM*	0%	14%	26µM*	2%	u
COc1ccc2nc(NC(=O)CCc3nc(C4=CCN(C)CC4)no3)sc2c1	4%	20µM*	0%	u	u	16µM*	u
O=C(NC1(O)C(=O)c2ccccc2C1=O)c1ccccc1	12%	x	0%	-9%	21µM*	13µM*	1%
O=C(NC1(O)C(=O)c2ccccc2C1=O)c1c(Cl)cccc1Cl	19%	u	-1%	u	x	x	x
Cc1ccsc1C(=O)C1CCCN(Cc2ccc(-n3cccn3)cc2)C1 (stereo not given)	-1%	6.3µM*	0%	-15%	3.3µM*	u	18µM*
SMILES	Tb PFK block	MBNL1-CUG inh	B2AR arrestin	BCR signal inh	MBNL1-CUG FRET	MBNL1 AlphaScrn	MBNL1 HTRF CS
Cc1ccc(O)c(-c2cc(-c3ccccc3F)[nH]n2)c1	1%	4%	0%	4%	x	x	x
COc1ccc(CCNC(=O)C2CC(=O)N(c3ccc(F)cc3)C2)cc1OC (stereo not given)	-3%	0.79µM*	0%	-1%	-9%	-8%	0%
CCOC(=O)CCCCC(=O)c1[nH]c(=O)[nH]c1CN1CCOCC1	2%	2.2µM*	0%	-2%	4.1µM*	0.92µM*	16µM*
COc1ccc(CCN2C(=O)CN(C3CCC(C)CC3)C(=O)C2c2ccc(OC(C)C)c(OC)c2)cc1OC (stereo not given)	x	x	x	5%	x	x	x
Cc1ccc(-c2cc(-c3ccccc3C)[nH]n2)c(O)c1	0%	20µM*	0%	u	5%	4%	-2%
CN1CCN(c2ccc(-c3cc(O)c4ncccc4c3)cc2)CC1	0%	x	-1%	u	x	x	x
Cc1ccsc1C(=O)C1CCCN(Cc2c(C)nn(C(C)C)c2C)C1 (stereo not given)	0%	32µM*	0%	3%	41µM*	-26%	-22%
COc1cc2c(cc1OC)[C@@H](NC(=O)CCC1CCCCC1)[C@H](O)C2	-3%	x	0%	-6%	x	x	x
CN1CCC2(CC1)C(C#N)=C(N)NC(S)=C2C#N	1%	4µM*	0%	u	33µM*	1%	16µM*
CCOC(=O)CCCCC(=O)c1[nH]c(=O)[nH]c1C[n+]1ccccc1	-4%	32µM*	0%	-10%	16µM*	3.3µM*	u
CCOC(=O)CCCCC(=O)c1[nH]c(=O)[nH]c1CSc1nc2ccccc2[nH]1	-6%	u	7%	u	x	x	x
COc1ccc(N2CC(C(=O)NCCc3ccc(OC)c(OC)c3)CC2=O)cc1 (stereo not given)	-2%	-3%	0%	-3%	x	x	x
COCCNC(=O)CCC1CCN(Cc2ccc(-c3ccccc3)cc2)CC1	3%	16µM*	0%	0%	6.5µM*	4%	8.2µM*
O=C(CCc1nc(-c2ccccc2Cl)no1)NC1CCCCC1	0%	-2%	0%	-1%	x	x	x
CC(C)(C)OC(=O)NCc1ccc(CNC(=O)c2nc[nH]c2C(=O)N2CCc3ccccc3C2)cc1	-4%	x	0%	2%	x	x	x
COc1ccc(C2C(=O)N(C3CCCCC3)CC(=O)N2CCC2=CCCCC2)cc1 (stereo not given)	x	x	x	0%	x	x	x
Cn1nc(-c2ccc(Cl)cc2)nc2c(=O)n(C)c(=O)nc1-2	-6%	u	0%	u	0.65µM*	0.26µM*	56%
COc1ccc(N2CCN(CC(=O)Nc3ccc(-n4cnnn4)cc3)CC2)cc1	-4%	-7%	0%	-7%	-1%	u	2%

Source: PubChem BioAssay (National Center for Advancing Translational Sciences (NCATS))
